KB-V1 MDR tox: qHTS assay for MDR1-selective chemotherapeutics: Primary screen using the drug-selected MDR subline cells KB-V1. KB-V1 MDR cells viability, CellTiter-Glo, 72 h. Potency, µM (doses to about 46.1 µM), usual class: cytotoxic. hit rate 3.4% among 400,000. AID 1347076, 2019; further: potency means the concentration at half of the fitted maximal effect; on the % scale 0 is the no-effect control and ±100 the full control effect; nearly all actives have a fitted effect of over 60% in size
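Following 72 h at 37 degrees C with compound, KB-V1 cell viability was read by CellTiter-Glo luminescence, medium being phenol-red-free DMEM plus 10% FBS; concentration-response parameters came from normalized, curve-fitted qHTS data.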
MCF10A rereplic: A quantitative high throughput screen for small molecules that induce DNA re-replication in MCF 10a normal breast cells; MCF 10A DNA re-replication, Hoechst nuclear intensity, 48 h; Potency, µM (titrated, usually from 46.1 µM), for inactives: top-dose activity, positive = re-replication, usual class: activators; hit rate 2.9% among 350,000; further: potency means the concentration at half of the fitted maximal effect; % of control where 0% means no effect; nearly all actives have a fitted effect of over 50% in size
KB-3-1 cytotox: qHTS assay for MDR1-selective chemotherapeutics: Primary screen using the parental adenocarcinoma cell KB-3-1; KB-3-1 viability, CellTiter-Glo ATP luminescence, 72 h; Potency, µM (highest dose often 46.1 µM), most hits filed as cytotoxic; hit rate 1.4% among 400,000; AID 1347075, 2019; further: potency means the concentration at half of the fitted maximal effect; on the % scale 0 is the no-effect control and ±100 the full control effect; nearly all actives have a fitted effect of over 60% in size
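Luminescent ATP read-out (CellTiter-Glo) measures survival of drug-naive KB-3-1 cells after 72 h compound exposure at 37 °C. Titration series was screened from lowest to highest concentration, with DMSO vehicle plates as background controls.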
SW480 rereplic: A quantitative high throughput screen for small molecules that induce DNA re-replication in SW480 colon adenocarcinoma cells; SW480 DNA re-replication, Hoechst DNA content imaging, 48 h; Potency, µM (titrated, usually from 46.1 µM), for inactives: top-dose re-replication activation, most hits filed as activators; hit rate 1.8% among 340,000; further: potency means the concentration at half of the fitted maximal effect; % of control where 0% means no effect; nearly all actives have a fitted effect of over 55% in size
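Compounds, transferred as 23 nL by pin tool, were incubated with cells for 48 hr; DNA content per nucleus was then quantified by Hoechst staining and fluorescence plate imaging.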
D3 antag: qHTS of D3 Dopamine Receptor Antagonist: qHTS | D(3) dopamine receptor (Homo sapiens), P35462 | D3R cells, DiscoveRx beta-arrestin luminescence, antagonist mode; hits give low values | max response, negative = inhibition, % | hit rate 2.5% among 360,000 | AID 652054, 2013; in the data active means max response below about -50%; inconclusive means no clear call, values can overlap the other calls; further: on the % scale 0 is the no-effect control and ±100 the full control effect
Target sequence (P35462 whole entry, looked up): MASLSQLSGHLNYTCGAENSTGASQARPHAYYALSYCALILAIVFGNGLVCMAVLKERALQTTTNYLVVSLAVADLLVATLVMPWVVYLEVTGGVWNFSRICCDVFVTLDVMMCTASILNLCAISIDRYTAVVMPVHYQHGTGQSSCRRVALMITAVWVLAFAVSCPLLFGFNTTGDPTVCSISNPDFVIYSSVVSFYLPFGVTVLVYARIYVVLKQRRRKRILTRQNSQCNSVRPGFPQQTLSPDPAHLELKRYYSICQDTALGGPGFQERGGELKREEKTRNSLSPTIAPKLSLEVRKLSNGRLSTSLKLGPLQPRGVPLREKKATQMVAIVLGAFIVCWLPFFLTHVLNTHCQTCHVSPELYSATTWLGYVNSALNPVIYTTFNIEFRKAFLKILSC
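Cells plated overnight at 1500 cells/well, then exposed to library compounds with dopamine controls for 90 minutes at 37 degrees C. DiscoveRx reagent added for 30–60 minutes at room temperature; luminescence read, quantitative HTS format.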
DRD3 agonist: qHTS of D3 Dopamine Receptor Agonist: qHTS; D(3) dopamine receptor (Homo sapiens), P35462; hit rate 0.58% among 410,000; max activation, %; D3R DiscoveRx beta-arrestin cells, luminescence, 90 min; in the data active means max activation above about 30%; further: 0% is about no effect
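Cells at 1500/well, incubated overnight, then treated with pinned compounds (dopamine as control) for 90 min at 37 degrees C. DiscoveRx reagent added for 30 - 60 minutes at room temperature; luminescence read.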
Numbers without * were called inactive; i = inactive; ? = inconclusive; . = no result shown; [ ] = remark or other dose. A selection: hits, their analogues and other compounds. The true share with any hit is near 8.9%. Unless noted, the call rests on the fitted dose curve; in most records, active means well fitted curve in the direction sought with a large enough effect; inconclusive means small, poorly fitted or top-dose-only effect, or another doubt; inactive means no such curve, though single readings can be large; an effect the other way counts as inactive or inconclusive.

SMILES	KB-V1 MDR tox	MCF10A rereplic	KB-3-1 cytotox	SW480 rereplic	D3 antag	DRD3 agonist
O=C(NCCCN1CCCC1)C1CCC(=O)N1C1CCCCC1 (stereo unspecified)	i	-3%	i	-8%	-12	1
CC(=O)OCC1OC(n2cc(F)c(=O)[nH]c2=O)C(OC(C)=O)C1OC(C)=O (stereo unspecified)	i	?	i	?	-18	2
CN1c2ccccc2C(O)=C(C(=S)Nc2ccc(F)c(Cl)c2)S1(=O)=O	16µM*	?	16µM*	2%	9	-3
CCCCc1c(-c2ccc(F)cc2F)ncn1CCc1ccccc1OC	?	.	?	.	54	3
Cc1ccc2c(CN3CCN(C(=O)c4ccc(F)cc4)CC3)cc(=O)oc2c1	.	.	.	.	.	-13
O=C1CCCN1C(=O)COc1cc(F)ccc1[N+](=O)[O-]	?	3%	i	-6%	-3	-11
COc1ccc(C)cc1NC(=O)CC1NCCNC1=O (stereo unspecified)	i	.	i	.	.	-7
O=C(CN1CCN(Cc2ccccc2)CC1)c1ccc(Br)cc1	i	?	i	?	-62*	-35
CC(C)C(=O)C1=Cc2cccc([N+](=O)[O-])c2OC1N1CCOCC1 (stereo unspecified)	?	-9%	i	5%	-54*	-8
CC1=C(C(=O)NCc2ccccc2C)C2(CCCCCC2)OC1=O	i	.	i	.	.	-12
COc1ccc(NC(=O)c2nc3nc(C)cc(C(F)F)n3n2)c(C)c1	?	.	i	.	.	-6
Cc1cccc(-c2nc(NCCCN3CCOCC3)c3ccccc3n2)c1	i	?	?	-2%	4	-7
S=c1[nH]nc(-c2cc(-c3ccccc3)n[nH]2)n1/N=C/C=C/c1ccccc1	i	?	i	-6%	-26	-16
Cc1cc(C)nc(N/C(=N\S(=O)(=O)Cc2ccccc2)Nc2ccccc2Br)n1	?	4.1µM*	i	?	19	5
CC(=O)c1cc2c(cc1NC(=O)Cn1nc(-c3ccc(C)cc3)ccc1=O)OCO2	9.2µM*	?	23µM*	5%	-1	-9
COc1cccc(-c2cc(=O)c3cc(NC(C)=O)ccc3[nH]2)c1	i	23µM*	i	16µM*	-25	-23
COc1ccc(NC(=O)Cn2nnc(-c3ccc(CN4CCOCC4)cc3)n2)c(OC)c1	21µM*	9%	i	-2%	0	-4
O=S(=O)(Nc1c(F)cccc1F)c1ccc(Cl)nc1	i	-17%	i	0.92µM*	0	-5
O=C(NCc1ccc(F)cc1)c1cccc(S(=O)(=O)N2CCCC2)c1	23µM*	19%	i	-1%	-6	-6
Cc1nc(Nc2ccc(S(=O)(=O)N3CCCCC3C)cc2)c2nnn(Cc3ccccc3)c2n1 (stereo unspecified)	2.3µM*	-33%	16µM*	5%	-59*	-5
CCn1c2c(c3cc(OCC(C)C)ccc31)CCCC2=O	i	-1%	i	-7%	-9	-16
CCN(CC)CCOC(=O)c1ccc(Nc2c3c(nc4ccccc24)CCC3)cc1	i	.	i	.	.	-35
COc1ccc2nc3n(c(=O)c2c1)-c1cc2ccccc2cc1C(=O)NC3Cc1ccccc1 (stereo unspecified)	?	.	12µM*	.	26	1
CC(=O)N1c2ccc(S(=O)(=O)N3CCCC(C(=O)N4CCC(C)CC4)C3)cc2CC1C (stereo unspecified)	21µM*	-1%	i	-7%	7	3
CCCCCCCC/C=C\CCCCCCCC(=O)NCc1ccc(O)c(OC)c1	.	24µM*	.	-4%	.	-27
SMILES	KB-V1 MDR tox	MCF10A rereplic	KB-3-1 cytotox	SW480 rereplic	D3 antag	DRD3 agonist
Cc1cc(Cl)ccc1NC(=S)NCCC(c1ccccc1)c1ccccc1	?	13µM*	?	0%[9.22 µM]	9	2
Cc1cc(C)nc(N2CCC(C(=O)NCC3CCCCC3)CC2)n1	i	-3%	i	-6%	13	3
CCO[C@H]1OC(C(=O)N2CCN(Cc3ccc4c(c3)OCO4)CC2)=C[C@@H](C(C)(C)C)[C@@H]1CCCO	i	?	i	-24%	0	-37
CC(/C=N/NC(=O)c1ccncc1)=C\c1ccc(C(C)C)cc1	10µM*	?	i	1%	54	11
CCOc1ccccc1NC(=O)c1ccc(-n2cncn2)nc1	i	-3%	i	?	3	4
CCCn1c2ccccc2c2cnn(CC(=O)N(C)c3ccc(F)cc3)c(=O)c21	i	.	i	.	.	-7
COc1ccccc1[C@H]1C(c2cccc(C)c2)=NN(c2ccccc2)[C@@H]1CO	i	?	i	0.33µM*	21	-20
CC1CN(S(=O)(=O)c2cccc(C(=O)Nc3ccc(S(=O)(=O)NC4=NCCCCC4)cc3)c2)CC(C)O1 (stereo unspecified)	i	8%	i	0%	-17	-16
Cc1cccc(CNC(=O)CN2CC(C)Sc3ccccc32)c1 (stereo unspecified)	?	.	i	.	.	5
Cc1cc(C)c2nc(SCC(=O)N3CC(=O)Nc4ccccc43)c(C#N)cc2c1	0.73µM*	0.82µM*	0.65µM*	1.3µM*	-9	-13
Cc1ccc(S(=O)(=O)c2ccc(C)cc2)cc1	i	4%	i	-8%	13	8
Cc1cccc(C)c1NC(=O)CN(C)C(=O)c1ccc(-n2cncn2)c([N+](=O)[O-])c1	i	5%	i	1%	-68*	1
